Bioassay records as filed in PubChem.
Most compounds without a hit are left out; they make up all but 8.1% or so of the library.
KB-V1 cytotox: KB-V1 MDR subline cytotoxicity; KB-V1 MDR cells viability, CellTiter-Glo, 72 h; Potency, µM (highest dose often 46.1 µM), usual class: cytotoxic; actives 3.4% (n = 400,000); further: on the % scale 0 is the no-effect control and ±100 the full control effect; nearly all actives have a fitted effect of over 60% in size
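qHTS viability screen in drug-selected KB-V1 MDR cells: 72 h compound treatment at 37 degrees C, ATP luminescence end point.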
ELG1 repair inh: blocks ELG1-dependent DNA repair in HEK293T cells. actives 2.3% (n = 330,000). HEK293T ELG1-luciferase reporter, luminescence, 16 h; DNA damage induced by 5-fluorouridine. Potency, µM (top dose mostly 46.1 µM), for the others: at the top dose activity change, negative = inhibition, hits mostly inhibitors; further: on the % scale 0 is the no-effect control and ±100 the full control effect; nearly all actives have a fitted effect of over 55% in size
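Luminescence from the luciferase reporter, measured 30 min after ONE-Glo reagent at room temperature, was the read-out. Beforehand, 2,000 cells per well were exposed for 16 hr at 37 °C to 5-fluorouridine together with compound or vehicle.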
MCF10A rerep: DNA re-replication induction in MCF 10a cells; actives 2.9% (n = 350,000); MCF 10A DNA re-replication, Hoechst nuclear intensity, 48 h; Potency, µM (highest dose often 46.1 µM), inactives show at the highest dose activity, positive = re-replication, usual class: activators; AID 624296; further: % of control where 0% means no effect; nearly all actives have a fitted effect of over 50% in size
KB-3-1 cytotox: KB-3-1 parental cell cytotoxicity; KB-3-1 viability, CellTiter-Glo ATP luminescence, 72 h; Potency, µM (doses to about 46.1 µM), usual class: cytotoxic; actives 1.4% (n = 400,000); AID 1347075; further: on the % scale 0 is the no-effect control and ±100 the full control effect; nearly all actives have a fitted effect of over 60% in size
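Cytotoxicity in the drug-sensitive parental line KB-3-1 was scored as loss of CellTiter-Glo luminescence following 72 h incubation with compound. Values come from curve fitting of normalized concentration-response data.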
SW480 rereplic: inducers of DNA re-replication in SW480 colon cancer cells; SW480 DNA re-replication, Hoechst DNA content imaging, 48 h; Potency, µM (doses to about 46.1 µM), inactives show top-dose re-replication activation, actives largely listed as activators; actives 1.8% (n = 340,000); AID 624297; further: % of control where 0% means no effect; nearly all actives have a fitted effect of over 55% in size
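Image-based DNA-content assay: after two days of treatment, nuclei were labelled with the DNA dye Hoechst and imaged, and hits were compounds raising the count of nuclei showing high fluorescence intensity.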
The depositor's hits bear a star; ! = not active in a repeat. The call rests on the fitted dose curve; in most records, active means well fitted curve in the direction sought with a large enough effect; inconclusive means small, poorly fitted or top-dose-only effect, or another doubt; inactive means no such curve, though single readings can be large; an effect the other way counts as inactive or inconclusive. Potency means the concentration at half of the fitted maximal effect.

N/C(=N\c1nc(CSc2nc3ccccc3s2)cc(=O)[nH]1)Nc1ccc(F)cc1 was read as KB-V1 cytotox inactive, ELG1 repair inh inconclusive, MCF10A rerep inconclusive, KB-3-1 cytotox 11.6µM* and SW480 rereplic 12.8%.
Screening O=C(CNS(=O)(=O)c1ccccc1)OCC(=O)c1cccc([N+](=O)[O-])c1 returned KB-V1 cytotox inconclusive, ELG1 repair inh 11.1%, MCF10A rerep -5.2%, KB-3-1 cytotox inactive and SW480 rereplic -4.5%.
For CC(C)CNC(=O)C1CCN(CC2CCCCC2)CC1 the results were KB-V1 cytotox inactive, ELG1 repair inh 1.3%, MCF10A rerep -0.3%, KB-3-1 cytotox inactive and SW480 rereplic 2.7%.
Screening N#C/C(=C(/O)c1ccc(Cl)cc1)c1nc2ccccc2[nH]1 returned KB-V1 cytotox inactive, ELG1 repair inh 17.3%, MCF10A rerep -2.9%, KB-3-1 cytotox inactive and SW480 rereplic 7.0%.
Screening Cc1cn(S(=O)(=O)c2cc(Br)ccc2Br)cn1 returned KB-V1 cytotox inconclusive, ELG1 repair inh -1.4%, MCF10A rerep 8.8%, KB-3-1 cytotox inactive and SW480 rereplic -13.8%.
Screening COCCCNC(=O)CC(NS(=O)(=O)c1ccc(OC)cc1)c1ccc(OC)cc1 (stereo unspecified) returned KB-V1 cytotox inactive, ELG1 repair inh 11.1%, MCF10A rerep -5.4%, KB-3-1 cytotox inactive and SW480 rereplic -3.5%.
`Cc1cc(S(=O)(=O)NC2CCCCC2)ccc1OCC(=O)NCc1ccccn1` gave KB-V1 cytotox 18.4µM*, ELG1 repair inh inconclusive, MCF10A rerep 18.7%, KB-3-1 cytotox inactive and SW480 rereplic 27.9%.
`CN(c1ccc(F)cc1)S(=O)(=O)N1CCCC(C(=O)NCc2ccccc2Cl)C1` (stereo unspecified) gave KB-V1 cytotox inactive and KB-3-1 cytotox 16.4µM*.
For CCOC(=O)N1CCN(c2nc(SC)nc3sc4c(c23)CC(C)(C)OC4)CC1 the results were KB-V1 cytotox inactive, ELG1 repair inh -17.2%, MCF10A rerep 13.8%, KB-3-1 cytotox inactive and SW480 rereplic -4.1%.
`Cc1ccc(N(CC(=O)NC2CCCC2)C(=O)CCC(=O)Nc2ccccn2)cc1C` gave KB-V1 cytotox inactive, ELG1 repair inh -1.6%, MCF10A rerep -7.2%, KB-3-1 cytotox inactive and SW480 rereplic -64.3%.
O=C(COc1ccccc1-c1ccccc1)N/N=C/c1cccc2ccccc12 was read as KB-V1 cytotox 0.92µM*, ELG1 repair inh -4.4%, MCF10A rerep 0.461µM*, KB-3-1 cytotox 1.3µM* and SW480 rereplic inconclusive.
COC(=O)c1ccc(NC(=O)c2cc(-c3ccccn3)nc3ccccc23)cc1 was read as KB-V1 cytotox inactive, ELG1 repair inh -8.6%, MCF10A rerep 12.1%, KB-3-1 cytotox inactive and SW480 rereplic -20.0%.
CC(C)Cn1cnc2c(N)nc3ccccc3c21 was read as KB-V1 cytotox inconclusive, ELG1 repair inh 10.0%, MCF10A rerep inconclusive, KB-3-1 cytotox inactive and SW480 rereplic 0.581µM*!.
For CCn1cc(C(=O)O)c(=O)c2cc(F)c(N/N=C/c3ccccc3[N+](=O)[O-])cc21 the results were KB-V1 cytotox 13µM*, ELG1 repair inh inconclusive, MCF10A rerep -2.6%, KB-3-1 cytotox inactive and SW480 rereplic 3.9%.
Screening COc1ccc(/C=C2\CCc3ccccc3C2=O)cc1OC returned KB-V1 cytotox 16.4µM*, ELG1 repair inh inconclusive, MCF10A rerep inconclusive, KB-3-1 cytotox inactive and SW480 rereplic inconclusive.
For O=C1c2ccccc2[C@@H]2C[C@@H](O)[C@H](Nc3cccc4ccccc34)CCN12 the results were KB-V1 cytotox inactive, ELG1 repair inh inconclusive, MCF10A rerep inconclusive, KB-3-1 cytotox inactive and SW480 rereplic 18.4µM*.
CCCC(=O)Nc1ccc(S(=O)(=O)N2CCC(c3nc4ccccc4[nH]3)CC2)cc1 was read as KB-V1 cytotox inactive, ELG1 repair inh inconclusive, MCF10A rerep -3.9%, KB-3-1 cytotox inactive and SW480 rereplic 2.4%.
Screening S=C1SCN(Cc2ccccc2)CN1Cc1ccccc1 returned KB-V1 cytotox inactive, ELG1 repair inh 0.0%, MCF10A rerep 33.5µM*, KB-3-1 cytotox inactive and SW480 rereplic inconclusive.
O=c1c(=O)n2c(nn1Cc1ccc(F)cc1)sc1ccccc12 was read as KB-V1 cytotox inactive, ELG1 repair inh 9.8%, MCF10A rerep -3.4%, KB-3-1 cytotox inactive and SW480 rereplic -0.4%.
